# Measured values as given in publication PMC4552634, “A New Set of Chemical Starting Points with Plasmodium falciparum Transmission-Blocking Potential for Antimalarial Drug Discovery” (PLoS ONE, 2015).
# The whole screen tested about 13,000 compounds, of which about 3,200 (25%) showed an effect of 50% or more. The list shows a part of the results.
# Test system: P. falciparum stage V gametocytes
# Design: BacTiter-Glo ATP luminescence viability of purified stage V gametocytes in 384-well plates, per cent inhibition versus DMSO
# Settings: 48 h, 5 µM; inhibitor
row,Structure (SMILES),% Inhibition
1,CC1Cc2ccccc2N1CC(=O)Nc1cc(C(F)(F)F)ccc1-n1cncn1 (stereo not drawn) [TCMDC-124870],-73.33%
2,O=C(Nc1ccc(F)cc1)NC1CCN(c2ccnc3cc(Cl)ccc23)C1 (centres unmarked) [TCMDC-133407],-45.03%
3,COc1ccc2nccc([C@@H](O)CN3CCC(NC(=O)c4cccc(-c5cc(C)no5)c4)CC3)c2c1 [TCMDC-141133],-80.32%
4,COc1cc(OC)nc(C(Sc2ccc(NC(=O)c3cccs3)cc2)c2ccccc2)n1 (centres unmarked) [TCMDC-124257],44.54%
5,Cc1cccc(-c2ccc(NC(=O)C3CCN(Cc4cccc(O)c4)CC3)cc2)c1 [TCMDC-124641],44.56%
6,O=C(NCCc1ccccc1)N(Cc1cccc(-c2ccc(CNCc3ccc4c(c3)OCO4)cc2)c1)C1CCN(Cc2ccccc2)CC1 [TCMDC-140619],40.48%
7,Clc1ccc(OCc2ccccc2)c(Cc2ccc(-c3nc4ccncc4[nH]3)o2)c1 [TCMDC-136651],10.18%
8,Cc1ccc(Nc2nc(N/N=C/c3cccc(O)c3)nc(Nc3ccc([N+](=O)[O-])cc3)n2)cc1C [TCMDC-124125],-28.14%
9,c1ccc(Oc2ccc(Nc3ccnc4cc(-c5cccc(CNCCN6CCOCC6)c5)ccc34)cc2)cc1 [TCMDC-138474],52.49%
10,CCC(=O)N1CCc2cc(Br)cc(S(=O)(=O)N3CC(C)CC(C)C3)c21 (centres unmarked) [TCMDC-123873],-4.792%
11,CCc1ccc(CN2CCC(CN(C(=O)c3ccccc3)c3ccc(Cl)cc3)CC2)cc1 [TCMDC-135382],136.1%
12,CCCC(=O)Nc1ccc(Nc2nc(C)cc(N3CCCC3)n2)cc1 [TCMDC-124718],-11.42%
13,CCN(CC)CCCC(C)Nc1cc(C=Cc2ccccc2Cl)nc2cc(Cl)ccc12 (centres unmarked) [TCMDC-124294],59.52%
14,COc1ccc2nccc([C@@H](O)CN3CCC(NCc4cnc5c(c4)NC(=O)CS5)CC3)c2c1 [TCMDC-141230],6.568%
15,O=C(NCCc1ccccc1)N(Cc1ccccc1-c1ccc(CNC2CCCC2)cc1)C1CCN(Cc2ccccc2)CC1 [TCMDC-140613],98.8%
16,CN1CCN(CC(=O)Nc2cccc(-c3ccc(-c4nc5cc(F)ccc5[nH]4)s3)c2)CC1 [TCMDC-136986],9.75%
17,CCNc1cc(C(=O)N[C@@H](Cc2ccccc2)[C@H](O)CNCc2ccc3c(c2)OCCO3)cc(N2CCCCS2(=O)=O)c1 [TCMDC-135189],-0.5627%
18,CS(=O)(=O)CCNCc1cccc(-c2ccc3c(Nc4ccc(Oc5ccccc5)cc4)ccnc3c2)c1 [TCMDC-138477],27.24%
19,CCCCNCc1ccc(-c2nc(CN(C(=O)Nc3cc([N+](=O)[O-])ccc3F)C3Cc4ccccc4C3)cs2)cc1 [TCMDC-141640],54.3%
20,CC(C)Cn1cc(C2CCN(CCN3CCC(CNC(=O)c4ccc(-c5ccc(C(F)(F)F)cc5)cc4)CC3)CC2)c2ccccc21 [TCMDC-138852],92.78%
21,Cc1ccc(CON2C(N)=NC(N)=NC23CCCCC3)c2ccccc12 [TCMDC-131589],35.49%
22,CCCCCCC1(C)N=C(N)N=C(N)C1c1ccc(Cl)c(Cl)c1 (stereo not drawn) [TCMDC-137594],22.11%
23,Cc1ccc(-n2cc(CNCCc3ncc(C)[nH]3)c(-c3ccc(F)cc3)n2)cc1 [TCMDC-124685],44.13%
24,CCCCN1CC[C@@H](CCC(O)c2cc(OCCC)nc3ccc(OC)cc23)[C@@H](CC)C1 (some centres unmarked) [TCMDC-131499],36.19%
25,O=C(Cn1c(CCc2cccc(F)c2F)nc(=O)c2ccccc21)N(CCN1CCCC1)Cc1ccc(-c2ccc(C(F)(F)F)cc2)cc1 [TCMDC-141059],66.66%
26,CO/C(=C\C=C\c1cc2cc(Cl)c(Cl)cc2[nH]1)C(=O)NCCCN1CCN(c2cccc(OCC(=O)Nc3ccccc3)c2)CC1 [TCMDC-139822],-45.25%
